Sampled rows, rich in hits. Any-hit rate of the full collection: about 6.2%.
KB-V1 cytotox: qHTS assay for MDR1-selective chemotherapeutics: Primary screen using the drug-selected MDR subline cells KB-V1; KB-V1 MDR cells viability, CellTiter-Glo, 72 h; Potency, µM (titrated, usually from 46.1 µM), most hits filed as cytotoxic; 400,000 compounds, 3.4% hits; further: on the % scale 0 is the no-effect control and ±100 the full control effect; nearly all actives have a fitted effect of over 60% in size
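Cells of the MDR subline KB-V1 are plated, dosed with compound at multiple concentrations, and incubated 72 h at 37 degrees C; CellTiter-Glo is then added and luminescence read after 10 min.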
HT1080 IDH1KD tx: qHTS for induction of synthetic lethality in tumor cells producing 2HG: qHTS for the HT-1080-IDH1KD cell line. Potency, µM (doses to about 46.1 µM), for the others: at the top dose activity, negative = toxicity, actives largely listed as cytotoxic. HT-1080 IDH1 knockdown viability, ATP luminescence, 48 h. AID 686971, 2013. 360,000 compounds, 2% hits;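 further: 0% = DMSO wells and -100% = cell-free medium wells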
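HT-1080-IDH1KD cells (IDH1 knocked down), 750/well in RPMI with 5% FBS, treated with compound 48 h at 37 degrees C. Viability by CellTiter-Glo luminescence, normalised to DMSO and no-cell wells; concentration-response curves classed.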
HT1080-NT tox: qHTS for induction of synthetic lethality in tumor cells producing 2HG: qHTS for the HT-1080-NT fibrosarcoma cell line; HT-1080-NT fibrosarcoma viability, CellTiter-Glo ATP luminescence, 48 h; Potency, µM (highest dose often 46.1 µM), for the others: at the highest dose activity, negative = less viability, most hits filed as cytotoxic; 360,000 compounds, 1.6% hits; AID 686970, 2013;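 further: NT is the 2HG producing partner of a matched IDH1 knockdown line; 0% = DMSO-treated cells and -100% = media-only wells without cells; nearly all actives have a fitted effect of over 55% in size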
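Viability of the 2HG-overproducing fibrosarcoma line after 48 hours of compound exposure at 37 degrees C was determined by luminescence with CellTiter-Glo, and concentration-effect curves were then fitted and categorized.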
KB-3-1 cytotox: qHTS assay for MDR1-selective chemotherapeutics: Primary screen using the parental adenocarcinoma cell KB-3-1. KB-3-1 viability, CellTiter-Glo ATP luminescence, 72 h. 400,000 compounds, 1.4% hits. Potency, µM (titrated, usually from 46.1 µM), actives largely listed as cytotoxic; further: on the % scale 0 is the no-effect control and ±100 the full control effect; nearly all actives have a fitted effect of over 60% in size
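Parental KB-3-1 adenocarcinoma cells in phenol-red-free DMEM with 10% FBS were pin-treated with compounds at several concentrations, incubated 72 h at 37 °C, and viability read by CellTiter-Glo luminescence; concentration-effect curves were fitted after normalization.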
ATXN2 expr inh: Primary qHTS for Inhibitors of ATXN expression; HEK-293 ATXN2-luciferase reporter, luminescence, 24 h; Potency, µM (highest dose often 57 µM), for the others: at the highest dose activity change, negative = inhibition, actives largely listed as inhibitors; 360,000 compounds, 0.72% hits; AID 1745845, 2022; further: on the % scale 0 is the no-effect control and ±100 the full control effect; nearly all actives have a fitted effect of over 55% in size
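qHTS (up to 57 uM final) was run with 24 h compound exposure of reporter cells at 37 °C. Each well was multiplexed: SteadyGlo luminescence measured ATXN2-luciferase expression after a fluorogenic Gly-Phe-AFC viability readout (25 uM final).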
ATXN viability: Viability Counterscreen for Primary qHTS for Inhibitors of ATXN expression | 400,000 compounds, 0.49% hits | S2 cells (HEK-293 line with an ATXN2-luciferase reporter) viability, CellTiter-Fluor protease fluorescence, 24 h | AID 651635, 2014 | Potency, µM (series often up to 56.7 µM), hits mostly cytotoxic; further: nearly all actives have a fitted effect of over 40% in size
Active calls of the source: *; i = inactive; ? = inconclusive; · = no result shown. The call rests on the fitted dose curve; in most records, active means well fitted curve in the direction sought with a large enough effect; inconclusive means small, poorly fitted or top-dose-only effect, or another doubt; inactive means no such curve, though single readings can be large; an effect the other way counts as inactive or inconclusive. Potency means the concentration at half of the fitted maximal effect.

SMILES	KB-V1 cytotox	HT1080 IDH1KD tx	HT1080-NT tox	KB-3-1 cytotox	ATXN2 expr inh	ATXN viability
O=C(Nc1ccccc1)C1CCN(c2nccs2)CC1	i	14%	19%	i	-1%	i
Cc1ccc(O)c(NC(=S)NC(=O)/C=C/c2ccco2)c1	?	-22%	-26%	10µM*	36%	i
COc1cc(/C=C(\C#N)c2nc3ccc(C)cc3[nH]2)cc([N+](=O)[O-])c1O	i	-7%	-14%	i	37%	18µM*
Cc1ccc(C)c(OC(=O)CSc2nnc(-c3ccc4c(c3)OCO4)o2)c1	i	·	·	i	·	·
Cc1cnccc1CN(C)Cc1nc(Cc2ccccc2Cl)no1	9.2µM*	-29%	?	21µM*	1%	i
CN1CCN(C(=O)c2ccc(CNS(=O)(=O)c3ccc(F)c(Cl)c3)cc2)CC1	i	0%	0%	i	4%	i
COc1ccccc1CCn1cnc(Cc2cccc(F)c2)c1C(C)C	18µM*	?	?	?	-3%	?
CCNc1nc(OC)nc(Oc2ccc(=O)n(-c3ccccc3)n2)n1	i	6%	6%	i	2%	?
O=C(Nc1ccc(F)cc1F)c1cccc(C(=O)Nc2ccc(F)cc2F)n1	·	15%	13%	·	2.5µM*	4.5µM*
COc1ccc(NS(=O)(=O)NC(=O)c2c(C)n(C)c3ccccc23)cc1	i	?	?	i	13%	i
Cc1ccc(N2CCN(C(C(=O)Nc3c(C)cccc3C)c3cc4ccccc4o3)CC2)cc1 (stereo not drawn)	?	3%	0%	i	·	·
Cc1cc(C)cc(NC(=O)c2ccc([N+](=O)[O-])o2)c1	13µM*	16µM*	?	?	?	?
C=CCn1c(SCC(=O)Nc2ccc3c(c2)OCCO3)nnc1-c1ccco1	9.2µM*	0%	3%	i	5%	i
COc1cc(CN2CCCC(c3nc(-c4ccncc4)ncc3-c3ccccc3)C2)ccc1O (stereo not drawn)	·	·	·	·	·	i
Cc1ccc(C(C)C)c(OCC(=O)Nc2ccc3c(c2)nc(CCN2CCCCC2)n3C)c1	?	16µM*	21µM*	i	?	·
Cc1ccc(CSc2ccc3nnc(-c4cccnc4)n3n2)cc1	?	-8%	-8%	i	-12%	i
Cc1ccnc(NC(c2ccccc2F)c2ccc3cccnc3c2O)c1 (stereo not drawn)	i	·	·	?	?	i
Cc1nc(C)c2c(=O)cc(-c3ccccc3)[nH]c2n1	3.2µM*	8.9µM*	10µM*	7.1µM*	-6%	i
CN1CCCN(C(=O)c2cccc(-c3ccc(C=C4C(=O)Nc5ccc(Cl)cc54)o3)c2)CC1	·	·	·	·	7.7µM*	·
Cc1ccc(C)c(C(=O)NCCN(C)C)c1	i	21%	18%	i	-1%	i
COC(=O)c1ccc(C2c3c(-c4ccccc4O)n[nH]c3C(=O)N2Cc2cccnc2)cc1 (stereo not drawn)	?	·	·	i	3%	?
OC(CNc1nc(C(F)(F)F)nc2ccccc12)c1ccccc1 (stereo not drawn)	12µM*	?	?	?	-18%	i
COc1ccc(C2c3c(n(C)c4ccccc34)C(=O)N2CC(=O)Nc2cccc(Cl)c2)cc1 (stereo not drawn)	i	·	·	i	·	·
CCOC(=O)[C@H]1O[C@@H]1C(=O)N[C@@H](CC(C)C)C(=O)NCCC(C)C	i	-6%	-11%	i	0%	3.2µM*
CCOC(=O)c1c(C)n(-c2ccc(C)cc2)c2c(C(C(C)=O)C(=O)O)c(Br)c(O)c(O)c12 (stereo not drawn)	i	-19%	?	i	-10%	i
COc1ccc(CCNC(=O)CCn2c(=O)c3ccccc3n(Cc3ccccc3F)c2=O)cc1OC	i	·	·	i	-10%	i

Screening data from PubChem BioAssay.
